An excerpt weighted towards active compounds, which were near 2.1% of everything screened.
FUS suppressor = FUS proteinopathy suppression in yeast; S. cerevisiae FUS-expressing, growth rescue, OD600, 24 h; Potency, µM (highest dose often 76.6 µM), usual class: activators; hit rate 0.24% among 390,000; AID 1347120;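 further: plate controls were DMSO vehicle for no effect and reference control for full effect; nearly all actives have a fitted effect of over 55% in size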
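FUS-expressing yeast, raffinose-pregrown, induced in 2% galactose minimal medium at OD 0.005; compounds in a dilution series, 24hr at 30C. Growth restoration read as absorbance at 600 nm. CP55940 positive control, DMSO negative.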
TDP-43 yeast inh = inhibitors of TDP-43 toxicity in yeast; TDP-43 expressing yeast growth rescue, BacTiter-Glo, 24 h; Potency, µM (series often up to 46.1 µM), without a hit: top-dose growth rescue (activation), usual class: activators; hit rate 1.8% among 410,000; AID 652104; further: % of control where 0% means no effect; nearly all actives have a fitted effect of over 50% in size
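Growth rescue of TDP-43-toxic yeast measured as ATP luminescence (BacTiter-Glo). Cells grown to mid-log in raffinose, induced in galactose at OD600=0.02, exposed to compound 24 hr at 30 deg C.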
Abeta rescue = restores growth of yeast expressing A-beta42 peptide. yeast expressing A-beta42, growth rescue, OD600, 48 h; response scale: 0% DMSO, 100% iron-clioquinol control. Potency, µM (doses to about 46.1 µM), usual class: activators. hit rate 0.063% among 410,000; further: nearly all actives have a fitted effect of over 55% in size
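Yeast growth medium received pinned compounds, then yeast cells expressing toxic A-beta were added; plates incubated at 30 C for 48 hr. Growth read as absorbance at 600 nm, normalized to DMSO and equimolar FeCl3 plus clioquinol controls.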
aSyn yeast inh = rescues yeast growth from alpha-synuclein toxicity. Yeast expressing alpha-synuclein, growth rescue, BacTiter-Glo, 24 h. Potency, µM (series often up to 46.1 µM), without a hit: top-dose growth rescue (activation), usual class: activators. hit rate 0.14% among 370,000; further: % of control where 0% means no effect; nearly all actives have a fitted effect of over 65% in size
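Galactose-induced alpha-syn yeast (OD600=0.02, raffinose-pregrown) + pinned cpd, 24 hr, 30 deg C; growth by BacTiter-Glo luminescence. Growth restoration scores as activation.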
Starred values were filed as active, the others as inactive; i = inactive; ? = inconclusive; . = no result shown; [ ] = remark or other dose. The call rests on the fitted dose curve; in most records, active means well fitted curve in the direction sought with a large enough effect; inconclusive means small, poorly fitted or top-dose-only effect, or another doubt; inactive means no such curve, though single readings can be large; an effect the other way counts as inactive or inconclusive. Potency means the concentration at half of the fitted maximal effect.

SMILES | FUS suppressor | TDP-43 yeast inh | Abeta rescue | aSyn yeast inh
Cc1cccc2sc(N3CCN(C(=O)CS(=O)(=O)c4ccc(F)cc4)CC3)nc12 | i | 12.6µM* | i | .
CCn1nc(C)c(/C=N/NC(=O)c2ccc3c(c2)c(C)c(C)n3Cc2ccccc2)c1C | 11.2µM* | 4.9% | i | 2.3%
Cc1nc2sc(C(=O)NCc3nccs3)c(N)c2c(C)c1Cl | i | . | . | .
COc1cccc(C(=O)Nc2nc(-c3ccccc3)c(-c3ccccc3)o2)c1 | i | 20µM* | 15.8µM* | ?
Cc1ccc2c(c1)-c1c(c(C(=O)N3CCN(c4cc(C)ccc4C)CC3)nn1C)CS2 | ? | 4.7% | i | .
COc1ccc(-n2cnc3scc(-c4ccccc4)c3c2=O)cc1 | i | 11.2µM* | i | -0.6%
O=C(COc1ccccc1)NCc1ccc2c(c1)CCN2C(=O)c1ccccc1 | i | 23.4% | i | .
O=C(COC(=O)/C=C/c1ccc(F)cc1)NCC1CCCO1 (stereo unspecified) | i | 21.6% | i | 3.0%
CN1C2=N[C@H](c3ccccc3Br)CC(=O)N2/C(=C\c2ccccc2)[C@@H]1c1ccccc1 | i | . | . | .
COc1ccc(CCNc2ccc(C(=O)O)cc2[N+](=O)[O-])cc1OC | i | 2.2% | i | -0.8%
O=C(Nc1ccsc1C(=O)O)c1ccccc1 | i | -17.7% | i | -12.0%
CC1=C(C(=O)Nc2ccc(C)cc2Cl)C2(CCCCC2)OC1=O | i | 11.2µM* | i | .
Fc1cccc(Cn2ccc(-c3ccc4c(c3)OCO4)n2)c1 | i | 12.6µM* | i | -13.6%
C[C@H]1[C@@H](NC(=O)/C=C/c2ccccc2)CC[C@@]23CCCN2C(=O)CCC[C@@H]13 | i | . | . | .
O=C(COC(=O)c1cc([N+](=O)[O-])ccc1N1CCOCC1)NCc1ccccc1 | i | -7.9% | i | -4.5%
CC(Oc1cc2oc(=O)cc(-c3ccccc3)c2cc1Cl)C(=O)NCC1CCC(C(=O)O)CC1 (stereo unspecified) | i | 19.2% | i | -11.8%
CCOc1cccc(C(=O)NC(=S)Nc2cccnc2)c1 | i | ? | ? | -8.2%
CN(C)/[N+]([O-])=N/Oc1ccc([N+](=O)[O-])cc1[N+](=O)[O-] | . | . | . | -47.2%
COc1cc2c(C(=O)N3CCN(c4ccc(C)cc4)C(C)C3)cn(CC(C)C)c(=O)c2cc1OC (stereo unspecified) | ? | 35.5µM* | i | .
COc1ccc2c(c1)OC[C@H]1[C@H]2N2C(=O)c3ccc(C)cc3NC(=O)[C@@]2(C)[C@H]1c1ccccc1 | ? | 0.5% | i | -1.3%
O=C(CSc1nnc(-c2cccnc2)n1-c1ccccc1)c1ccccc1Cl | i | . | . | .
C[C@H]1CN([C@@H](C)CO)C(=O)CCCn2cc(nn2)CO[C@@H]1CN(C)S(=O)(=O)c1ccc2ccccc2c1 | i | 12.1% | i | 3.55µM*
O=C(NCC(c1ccco1)S(=O)(=O)c1ccc(Cl)cc1)c1ccc(C(F)(F)F)cc1 (stereo unspecified) | i | 15.8µM* | i | .
CC1CCCC(C)N1CCCNC(=O)c1nn(C)c2c1CSc1ccccc1-2 (stereo unspecified) | i | 2.5% | i | 6.2%
O=C(NCc1ccc2c(c1)OCO2)c1ccc2c(c1)OCCO2 | i | 25.1µM* | ? | -23.1%
SMILES | FUS suppressor | TDP-43 yeast inh | Abeta rescue | aSyn yeast inh
Cc1nc(Nc2ccccc2)sc1C(=O)Nc1ccccc1 | i | 10µM* | i | -0.8%
O=C1c2ccccc2-c2onc3ccc(N4CCCC4)c1c23 | ? | -17.2% | i | -17.8%
O=C(Nc1ccccc1Oc1ccccc1)c1ccc(Br)o1 | i | 4.4% | i | 1.1%
COc1ccccc1CNC(=O)CSCc1nc(-c2ccc(OC)c(OC)c2)oc1C | i | 0.0% | i | .
Cc1ccc(S(=O)(=O)c2c(Nc3cc(F)ccc3F)sc(C(=O)c3ccc(F)cc3)c2N)cc1 | i | 16.5% | i | .
COC(=O)[C@]12CCCCC=C1N(CCC1=CCCCC1)C(=O)[C@H](CC(=O)NCc1ccccc1)C2 | i | 35.5µM* | i | 21.7%
COc1cc(CC(=O)Nc2cccc(SC)c2)cc(OC)c1OC | i | -1.0% | i | 1.2%
Cc1ccc(C(=O)O/N=C(\c2ccccc2)c2cccnc2)cc1 | i | 17.8µM* | i | -6.3%
Cc1cccc(C)c1NC(=S)NCCSc1ccc(Cl)cc1 | i | 22.4µM* | i | 5.7%
CCOc1ccccc1NC(=O)c1sc2nc(C)nc(N3CCOCC3)c2c1C | i | 7.94µM* | i | -14.0%
CC1CCN(C(=S)c2ccc(N(C)C)cc2)CC1 | i | -13.3%[1.82 µM] | 12.6µM* | -6.9%
CC(C)C[C@@H](CN1CCC[C@@H]1CN1C(=S)NC[C@@H]1Cc1ccc(O)cc1)N1C[C@H](Cc2ccc(O)cc2)N(CCc2ccccc2)C1=S | 35.5µM* | -0.9% | i | -3.7%
Clc1ncccc1OCc1ccccc1 | i | 12.6µM* | i | 3.1%
COc1cc(C=C(C#N)c2ccc([N+](=O)[O-])cc2)ccc1O | i | 3.98µM* | i | -14.8%
CN(C)c1cccc(NC(=O)C2Cc3c(-c4ccc(Cl)cc4)ccnc3O2)c1 (stereo unspecified) | ? | ? | i | 13.4%
Cc1cc(Cl)ccc1OCCCC(=O)N1CCN(S(=O)(=O)c2ccccc2)CC1 | i | 14.1µM* | i | 17.9%
CCCCCCN1C[C@H](n2cc(COC(=O)c3ccccc3)nn2)[C@@H](O)C[C@@H]1c1ccccc1 | i | 29.5% | i | 11.1%
COc1cc(/C=N/Nc2nc(Nc3ccccc3)nc(N3CCOCC3)n2)ccc1OC(=O)c1ccco1 | ? | 20µM* | i | 14.0%
C=C(C)COc1ccc(-c2nc(N)ncc2-c2ccc(Br)cc2)c(O)c1 | i | 20µM* | i | -43.0%
CC(C)CNC(=S)NC(=O)c1ccc(F)cc1 | . | 14.1µM* | i | -3.5%
CCCSc1nnc(Sc2nnnn2-c2ccccc2)s1 | i | 17.8µM* | i | -0.5%
CC(C)(O)c1cc2ccc(C#Cc3ccsc3)cc2c(=O)o1 | i | 25.1µM* | i | 0.6%
Cc1ccc(C2=Nc3ccccc3NC(c3ccncc3)=N2)cc1 | i | 16.6% | i | .

Compound activity as filed in PubChem BioAssay.
